According to the supplement of paper PMC8975748:
Where a name gives a salt, the structure may show the parent alone. ± gives the standard deviation of the averaged measurements.

Columns and labels:
[1] = test system: Saccharomyces cerevisiae BY4741 SeMeCo community; experiment: z-score of prototroph abundance vs DMSO median; higher = larger share of this subpopulation than in DMSO controls; conditions: 10 µM; 24 h; SM minimal medium; subpopulation (auxotrophy): Prototroph
How it was run: (§1)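 A Saccharomyces cerevisiae BY4741 community carried four plasmids, each restoring one auxotrophy and encoding a distinct fluorescent protein. It was pre-grown overnight to OD600 1.0, diluted to 0.3, and 70 µl was added to 384-well plates acoustically predosed with library drugs (10 µM final), then grown 24 h in minimal SM medium. Cells were paraformaldehyde-fixed and imaged by automated confocal microscopy, with single-auxotroph fluorescent strains setting thresholds and autofluorescence correction. Each subpopulation's abundance was scored as a z-score against the vehicle-well median.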

[2] = test system: Saccharomyces cerevisiae BY4741 SeMeCo community; experiment: z-score of subpopulation abundance vs DMSO median, subpopulation auxotrophic for M; higher = larger share of this subpopulation than in DMSO controls; conditions: 10 µM; 24 h; SM minimal medium; subpopulation (auxotrophy): M
How it was run: as §1

[3] = test system: Saccharomyces cerevisiae BY4741 SeMeCo community; experiment: z-score of subpopulation abundance vs DMSO median, subpopulation auxotrophic for H; higher = larger share of this subpopulation than in DMSO controls; conditions: 10 µM; 24 h; SM minimal medium; subpopulation (auxotrophy): H
How it was run: as §1

[4] = test system: Saccharomyces cerevisiae BY4741 SeMeCo community; experiment: z-score of subpopulation abundance vs DMSO median, subpopulation auxotrophic for LU; higher = larger share of this subpopulation than in DMSO controls; conditions: 10 µM; 24 h; SM minimal medium; subpopulation (auxotrophy): LU
How it was run: as §1

[5] = test system: Saccharomyces cerevisiae BY4741 SeMeCo community; experiment: z-score of subpopulation abundance vs DMSO median, subpopulation auxotrophic for LM; higher = larger share of this subpopulation than in DMSO controls; conditions: 10 µM; 24 h; SM minimal medium; subpopulation (auxotrophy): LM
How it was run: as §1

[6] = test system: Saccharomyces cerevisiae BY4741 SeMeCo community; experiment: z-score of subpopulation abundance vs DMSO median, subpopulation auxotrophic for HM; higher = larger share of this subpopulation than in DMSO controls; conditions: 10 µM; 24 h; SM minimal medium; subpopulation (auxotrophy): HM
How it was run: as §1

[7] = test system: Saccharomyces cerevisiae BY4741 SeMeCo community; experiment: z-score of subpopulation abundance vs DMSO median, subpopulation auxotrophic for HU; higher = larger share of this subpopulation than in DMSO controls; conditions: 10 µM; 24 h; SM minimal medium; subpopulation (auxotrophy): HU
How it was run: as §1

[8] = test system: Saccharomyces cerevisiae BY4741 SeMeCo community; experiment: z-score of subpopulation abundance vs DMSO median, subpopulation auxotrophic for UM; higher = larger share of this subpopulation than in DMSO controls; conditions: 10 µM; 24 h; SM minimal medium; subpopulation (auxotrophy): UM
How it was run: as §1

[9] = test system: Saccharomyces cerevisiae BY4741 SeMeCo community; experiment: z-score of subpopulation abundance vs DMSO median, subpopulation auxotrophic for HL; higher = larger share of this subpopulation than in DMSO controls; conditions: 10 µM; 24 h; SM minimal medium; subpopulation (auxotrophy): HL
How it was run: as §1

[10] = test system: Saccharomyces cerevisiae BY4741 SeMeCo community; experiment: z-score of subpopulation abundance vs DMSO median, subpopulation auxotrophic for HLU; higher = larger share of this subpopulation than in DMSO controls; conditions: 10 µM; 24 h; SM minimal medium; subpopulation (auxotrophy): HLU
How it was run: as §1

[11] = test system: Saccharomyces cerevisiae BY4741 SeMeCo community; experiment: z-score of subpopulation abundance vs DMSO median, subpopulation auxotrophic for HUM; higher = larger share of this subpopulation than in DMSO controls; conditions: 10 µM; 24 h; SM minimal medium; subpopulation (auxotrophy): HUM
How it was run: as §1

[12] = test system: Saccharomyces cerevisiae BY4741 SeMeCo community; experiment: z-score of subpopulation abundance vs DMSO median, subpopulation auxotrophic for LUM; higher = larger share of this subpopulation than in DMSO controls; conditions: 10 µM; 24 h; SM minimal medium; subpopulation (auxotrophy): LUM
How it was run: as §1

[13] = test system: Saccharomyces cerevisiae BY4741 SeMeCo community; experiment: z-score of subpopulation abundance vs DMSO median, subpopulation auxotrophic for HLUM; higher = larger share of this subpopulation than in DMSO controls; conditions: 10 µM; 24 h; SM minimal medium; subpopulation (auxotrophy): HLUM
How it was run: as §1

[14] = test system: Saccharomyces cerevisiae BY4741 SeMeCo community; experiment: mean cell size (pixel area) (pixels); higher = larger cells; conditions: 10 µM; 24 h; SM minimal medium
How it was run: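 A fluorescent Saccharomyces cerevisiae BY4741 community carrying four plasmids was used, with each plasmid complementing one auxotrophy and bearing a fluorescent marker. An overnight preculture at OD600 = 1.0 was diluted to OD600 = 0.3, and 70 µl went into 384-well plates acoustically predosed with drug (final 10 µM) in SM medium for 24 h. After paraformaldehyde fixation, cells were imaged by automated confocal microscopy and analysed in Harmony, giving the mean cell pixel area per well. Each value is the average of 3 replicates. Same SeMeCo high-content imaging drug screen: Selleck FDA-approved drugs at 10 µM, 24 h in SM medium, 384-well plates, 3 replicates.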

[15] = test system: Saccharomyces cerevisiae BY4741 SeMeCo community; experiment: z-score of subpopulation abundance vs DMSO median, subpopulation auxotrophic for U; higher = larger share of this subpopulation than in DMSO controls; conditions: 10 µM; 24 h; SM minimal medium; subpopulation (auxotrophy): U
How it was run: as §1

[16] = test system: Saccharomyces cerevisiae BY4741 SeMeCo community; experiment: z-score of subpopulation abundance vs DMSO median, subpopulation auxotrophic for L; higher = larger share of this subpopulation than in DMSO controls; conditions: 10 µM; 24 h; SM minimal medium; subpopulation (auxotrophy): L
How it was run: as §1

[17] = test system: Saccharomyces cerevisiae BY4741 SeMeCo community; experiment: z-score of subpopulation abundance vs DMSO median, subpopulation auxotrophic for HLM; higher = larger share of this subpopulation than in DMSO controls; conditions: 10 µM; 24 h; SM minimal medium; subpopulation (auxotrophy): HLM
How it was run: as §1

Row | Compound | z-score of prototroph abundance [1] | z-score of subpopulation abundance [2] | z-score of subpopulation abundance [3] | z-score of subpopulation abundance [4] | z-score of subpopulation abundance [5] | z-score of subpopulation abundance [6] | z-score of subpopulation abundance [7] | z-score of subpopulation abundance [8] | z-score of subpopulation abundance [9] | z-score of subpopulation abundance [10] | z-score of subpopulation abundance [11] | z-score of subpopulation abundance [12] | z-score of subpopulation abundance [13] | mean cell size [14] | z-score of subpopulation abundance [15] | z-score of subpopulation abundance [16] | z-score of subpopulation abundance [17]
1 | Cc1c(C(N)=O)cc([N+](=O)[O-])cc1[N+](=O)[O-] [Dinitolmide] | -0.01 | -0.14 | -0.33 | 1.05 | 0.46 | -0.5 | 0.78 | 0.34 | -0.36 | -0.18 | -0.56 | -0.13 | 0.38 | – | – | – | –
2 | O=C(CCCN1CCC(O)(c2ccc(Cl)cc2)CC1)c1ccc(F)cc1 [Haloperidol] | 0.57 | -0.16 | – | -0.75 | 0.48 | -0.68 | -0.95 | -0.69 | 0.01 | 0.13 | -0.8 | -0.06 | 0.12 | 12.4 ± 0.2 | -0.4 | – | –
3 | C#C[C@]1(O)CC[C@H]2[C@@H]3CCc4cc(OC)ccc4[C@H]3CC[C@@]21C [Mestranol] | 0.82 | -1.19 | – | -0.19 | -0.14 | -0.5 | -0.49 | -0.68 | -0.16 | -0.61 | -0.58 | – | 0.02 | 12.4 ± 0.25 | -0.41 | – | –
4 | C[C@@H](O)[C@H]1C(=O)N2C(C(=O)O)=C(S[C@@H]3CN[C@H](C(=O)Nc4cccc(C(=O)O)c4)C3)[C@H](C)[C@H]12 [Ertapenem sodium] | 0.33 | 0.04 | 0.48 | – | -0.04 | -0.22 | -0.53 | 0.16 | 0.1 | -1.03 | 0 | -0.18 | -0.21 | 11.9 ± 0.17 | – | -0.78 | -0.62
5 | COC(=O)C1=C(C)NC(C)=C(C(=O)OCC(C)C)C1c1ccccc1[N+](=O)[O-] (centres undefined) [Nisoldipine] | -0.75 | 0.83 | 0.84 | – | 1.4 | 0.97 | 0.04 | 0.03 | 0.67 | 0.34 | 1.07 | 0.88 | 1.09 | 12.2 ± 0.14 | -0.48 | 0.49 | 0.45
6 | CC(C)c1c(C(=O)Nc2ccccc2)c(-c2ccccc2)c(-c2ccc(F)cc2)n1CC[C@@H](O)C[C@@H](O)CC(=O)O [Atorvastatin] | -2.62 | -2.26 | 6.46 | – | -0.19 | 2.44 | 2.62 | 1.48 | 5.39 | 1.73 | 2.1 | 0.92 | 0.49 | 11.1 ± 0.15 | 0.32 | 1.5 | 1.21
7 | Cc1onc(-c2ccccc2)c1C(=O)N[C@@H]1C(=O)N2[C@@H]1SC(C)(C)[C@@H]2C(=O)O [Oxacillin sodium monohydrate] | – | 0.02 | -0.05 | – | 0.23 | -0.14 | 0.32 | – | 0.94 | 0.2 | 0.65 | 0.47 | 0.03 | 12.04 ± 0.12 | 0.36 | 0.52 | -0.54
8 | CC1(C)S[C@@H]2[C@H](NC(=O)Cc3ccccc3)C(=O)N2[C@H]1C(=O)O [Benzylpenicillin potassium] | -0.27 | -0.08 | -0.83 | – | 0.02 | -0.39 | -0.05 | -0.02 | -0.23 | 0.89 | 0.17 | 0.72 | 0.88 | 12.1 ± 0.18 | 0.62 | 0.24 | 0.2
9 | CCOC(=O)c1ccc(N)cc1 [Benzocaine hydrochloride] | – | -1.03 | – | 0.5 | -0.93 | -0.65 | 0.87 | 0.51 | 0 | -0.85 | – | 0.12 | 0.01 | – | 1.42 | – | -0.46
10 | Cc1ccc(S(=O)(=O)NC(=O)NN2CC3CCCC3C2)cc1 (centres undefined) [Gliclazide] | 0.12 | 0.04 | -0.29 | -0.08 | -0.15 | 0.02 | -0.25 | 0.59 | 0.12 | -0.52 | -0.04 | -0.57 | -0.17 | 12.6 ± 0.2 | -0.1 | – | –
11 | CC1(C)S[C@@H]2[C@H](NC(=O)[C@H](N)c3ccc(O)cc3)C(=O)N2[C@H]1C(=O)O [Amoxicillin trihydrate] | -0.1 | 0.05 | – | 0.61 | 0.15 | -0.15 | 0.31 | 0.19 | – | 0.3 | -0.08 | 0.38 | -0.21 | – | 0.03 | – | –
12 | CC(=O)NS(=O)(=O)c1ccc(N)cc1 [Sulfacetamide Sodium] | -0.69 | 0.42 | 0.92 | – | -0.08 | 0.1 | -0.34 | 0.35 | 0.22 | -0.24 | 0.62 | 0.63 | 0.37 | 12.4 ± 0.26 | – | -0.02 | -0.1
13 | CC1=C(C(=O)O)N2C(=O)[C@@H](NC(=O)[C@H](N)c3ccccc3)[C@H]2SC1 [Cephalexin] | -0.14 | 1.37 | 0.56 | – | 0.35 | – | -0.74 | -0.17 | 0.67 | -0.6 | 0.41 | – | -0.42 | 12 ± 0.24 | -1.02 | 0.02 | -0.53
14 | O=C(Cn1cnnn1)N[C@@H]1C(=O)N2C(C(=O)O)=C(CSc3nncs3)CS[C@H]12 [Ceftezole sodium] | -0.69 | 0.01 | – | – | 0.18 | -0.19 | – | 0.35 | 0 | 0.11 | -0.02 | 0.36 | 0.82 | 12.31 ± 0.087 | 1.07 | -0.77 | 0.32
15 | N/C(=N\N=C\c1ccc(Cl)cc1)N/N=C/c1ccc(Cl)cc1 [Robenidine Hydrochoride] | – | 9.06 | 5.77 | – | 5.64 | 11.4 | -0.45 | 6.84 | 6.84 | 0.81 | 11.9 | 7.91 | – | – | -2.96 | -1.06 | 10.4
16 | CN1CCN(C2=Nc3ccccc3Oc3ccc(Cl)cc32)CC1 [Loxapine Succinate] | – | -0.12 | 0.08 | – | 0.87 | 0.14 | – | 0.97 | 1.02 | 0.59 | -0.1 | – | 0.78 | 12.4 ± 0.17 | – | 1.71 | 0.21
17 | CCCCCCCCN=C(N)NC(N)=NCc1ccc(Cl)c(Cl)c1 [Olanexidine Hydrochloride semihydrate] | -19.3 | -3.65 | 4.73 | – | – | 13.8 | 5.71 | 12.2 | 11.1 | 5.73 | 34.7 | 21.6 | 213 | 9.82 ± 0.35 | -3.91 | -3.44 | 72.9
